Here are results for 15 compounds from PubChem BioAssay (NCATS).

Inconclusive results are not listed. Calls of active or inactive are those of the source. Unless noted, calls come from the whole dose curve; as a rule, active = well fitted curve in the direction sought with a large enough effect; inconclusive = small, poorly fitted or top-dose-only effect, or another doubt; inactive = no such curve, though single readings can be large; an effect the other way counts as inactive or inconclusive.

In test [1] the target is ATP-dependent 6-phosphofructokinase (Trypanosoma brucei brucei) (UniProt O15648). In words: qHTS Assay to Find Inhibitors of T. brucei phosphofructokinase: hit validation (AID 492961). Note: series mostly up to about 51 µM; % is set by controls: 0 for no effect and ±100 for the full control effect. A digest of the protocol:
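Luminescence from ADP-Glo reports ADP generated as T. brucei PFK (1.25 nM) phosphorylates 0.5 mM fructose-6-phosphate using 0.1 mM ATP. Reactions ran 45 min at room temperature, pH 8.0.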
(qHTS replaces the single test concentration by a dilution series.)

A short description of test [2]: qHTS Validation Assay to Find Inhibitors of Chronic Active B-Cell Receptor Signaling (AID 485345; active = well fitted curve in the direction sought with a large enough effect in the main read-out, with a control signal flat, not every such curve was filed as active;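 note: 0% = untreated basal cells and 100% = 10 µM MG-132 proteasome inhibitor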). A digest of the protocol: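 TMD8 ABC-DLBCL cells stably carrying doxycycline-inducible IkappaBalpha–green luciferase fusion plus unfused red luciferase; compounds 46 uM to 3 nM, 4 h at 37C with doxycycline. Corrected green/red luminescence ratio normalized to 10 uM MG-132 and basal cell wells; curves fitted.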

The target of test [3] is Beta-2 adrenergic receptor (Homo sapiens) (UniProt P07550). In words: qHTS validation assay of beta-arrestin-biased ligands of beta2-adrenergic receptor (AID 485366). Note: 0% is about no effect. A digest of the protocol:
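Agonist activity is measured as luciferase luminescence downstream of beta-arrestin recruitment to recombinant beta2-AR in Tango cells. Exposure lasts 18 hr at 37 degrees C, and curves are categorized by r2, response size and activity.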

Test [4] has as its target Thioredoxin reductase 1, cytoplasmic (Rattus norvegicus) (UniProt O89049). The experiment in a line: qHTS Assay for Substrates of Mammalian Selenoprotein Thioredoxin Reductase 1 (TrxR1) (AID 488772).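 Note: series mostly up to about 57 µM; 0% is about no effect; a drop in NADPH fluorescence below the no-compound background marks a TrxR1 substrate.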 A digest of the protocol:
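In this dual-purpose format, potential substrates are identified from the first fluorescence read after selenite addition, not from the 8-minute delta. Rat enzyme is preincubated with NADPH and then with compound at ~22 deg C.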

The target is the same in test [5]. The experiment in a line: qHTS Assay for Inhibitors of Mammalian Selenoprotein Thioredoxin Reductase 1 (TrxR1) (AID 488773). Note: nearly all actives have a fitted effect of over 40% in size. Note: potency is the fitted concentration of half-maximal effect. The following applies: Potency: inhibition. In short, it runs like this:
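Inhibition is scored from the loss of NADPH fluorescence between first and last reads of an 8-min kinetic run. Selenite (400 uM) was the substrate, added after 15 min compound preincubation at room temperature.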

Test [6] addresses Flap endonuclease 1 (Homo sapiens) (UniProt P39748). The experiment in a line: qHTS Validation Assay for the Inhibitors of Human Flap endonuclease 1 (FEN1) (AID 488816). Note: % is set by controls: 0 for no effect and ±100 for the full control effect. In short, it runs like this:
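Enzyme reagent 10 nM; cpds pinned; 15 min RT preinc.; substrate 50 nM final; reads t=0 and 15 min; no-enzyme buffer wells as neg. control; normalized data, 4-parameter Hill fit.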

Test [7] concerns the target M-phase phosphoprotein 8 (Homo sapiens) (UniProt Q99549). In words: qHTS Validation Assay for Inhibitors for MPP8 Chromodomain Interactions with Methylated Histone Tails (AID 488949). Note: nearly all actives have a fitted effect of over 55% in size. Note: potency is the fitted concentration of half-maximal effect. A digest of the protocol: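 AlphaScreen proximity signal from streptavidin donor and Ni-chelate acceptor beads (10 ug/mL each) reported binding of MPP8 to trimethyl-K9 H3(1-18) peptide, both at 50 nM. The complex formed 30 min before a 30 min compound exposure at room temperature, in PBS pH 7.4.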

In test [8] the target is Methanococcus maripaludis chaperonin (MmCpn) (UniProt Q6LX38). The experiment in a line: High-Throughput Screening for Modulators of Cytosolic Chaperonin Activity: MmCpn Primary Screen (AID 488978).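 Note: 50 nM MmCpn enzyme hydrolysing 30 µM ATP at 37 °C; 0% is about no effect.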 In short, it runs like this:
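ATPase activity of 50 nM MmCpn was assayed with 30 uM ATP, 10 minutes at 37C, after a 5 min compound preincubation at room temperature. ADP production was read as HTRF emission at 590 and 665 nm.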

Test [9] addresses Transient receptor potential cation channel subfamily V member 1 (Homo sapiens) (UniProt Q8NER1). In words: HTS Assay for Compounds that Act as Enhancers of the Vanilloid Receptor 1 (AID 488979). Note: 0% is about no effect. In short, it runs like this:
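TRPV1 cells loaded with Fluo-8 calcium dye; compound added and Ca2+ signal (ex 480/em 520 nm) followed 3 min, then capsaicin at EC20 added and read 2 more min to detect enhancement.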

Test [10] has as its target D(1A) dopamine receptor (Homo sapiens) (UniProt P21728). In words: HTS Assay for Allosteric Agonists of the Human D1 Dopamine Receptor: Primary Screen for Agonists (AID 488981). Note: 0% is about no effect. A digest of the protocol:
(§1)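 Tetracycline-induced HEK293 Trex D1 cells with forced coupling to calcium, loaded with no-wash calcium dye; kinetic fluorescence read 180 s after compound addition for agonism, then a further 180 s after an EC20 dopamine challenge for potentiation.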

Test [11] shares this target. The experiment in a line: HTS Assay for Allosteric Agonists of the Human D1 Dopamine Receptor: Primary Screen for Antagonists (AID 488983).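 Note: calcium flux response to an EC80 dopamine challenge measured with no-wash dye; nearly all actives have a fitted effect of over 65% in size.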 Note: potency is the fitted concentration of half-maximal effect. In short, it runs like this: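 Kinetic fluorescence at 1 cycle/sec tracked intracellular calcium in force-coupled, tetracycline-inducible HEK293 T-REx D1 cells. Loss of response to an EC80 dopamine dose, given 180 s after compound, marked antagonists.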

A short description of test [12]: Validation screen for small molecules that induce genotoxicity in human embryonic kidney (HEK293T) cells expressing luciferase-tagged ELG1 (AID 493106). Note: potency is the fitted concentration of half-maximal effect. In short, it runs like this: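 Cells were dispensed at 2,000 per well, then 23 nL compound or DMSO was pinned in. After 16 hr at 37 °C and 5% CO2, ONE-Glo reagent was added. Luciferase activity was measured following 30 min at room temperature.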

The target in test [13] is ATPase family AAA domain-containing protein 5 (Homo sapiens) (UniProt Q96QE3). The experiment in a line: Validation screen for small molecules that inhibit ELG1-dependent DNA repair in human embryonic kidney (HEK293T) cells expressing luciferase-tagged ELG1 (AID 493107).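 Note: cells co-treated with the DNA-damaging agent 5-fluorouridine alongside compound; series mostly up to about 46 µM; % is set by controls: 0 for no effect and ±100 for the full control effect; inhibitors lower the ELG1-luciferase luminescence signal; nearly all actives have a fitted effect of over 70% in size.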 A digest of the protocol: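 Cells are dispensed in 1536-well format, then 5-fluorouridine and compound are pinned in. After a 16 hr incubation at 37 °C and 5% CO2, ONE-Glo is added and luciferase measured on a CCD imager.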

Test [14] can be described thus: Nrf2 qHTS screen for inhibitors: Validation (AID 493153; active = well fitted inhibition curve with a large enough effect in the main read-out, with a control signal flat, not every such curve was filed as active). The following applies: viability change: measured here: cytotoxicity max response. In short, it runs like this:
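A549 ARE_Fluc, 5% FBS OPTI-MEM; cpd titration, 18-24 h, 37°C/5% CO2. Read 1: CellTiter-Fluor (Ex 405/Em 525), cytotox. Read 2: luciferase lum, Nrf2 activity.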

The nature of test [15]: qHTS for Inhibitors of Cell Surface uPA Generation: Validation Assay (AID 493164).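 Note: RAW 264.7 macrophage cells exposed to compound for 18 h; 0% is about no effect.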 In short, it runs like this: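 ATP-Lite luminescence read-out: ATP remains high when uPA activity-dependent LF translocation into the cytoplasm is blocked. RAW 264.7 cells, 18 h compound exposure at 37 C; 7-point titration, 2.45 nM to 38.3 uM final.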
Test [16] in a line: Quantitative high throughput screen for delayed death inhibitors of the malarial parasite plastid, 48 hour incubation (AID 488752). Note: % is set by controls: 0 for no effect and ±100 for the full control effect; nearly all actives have a fitted effect of over 65% in size. A digest of the protocol: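 First, compound was pinned into RPMI 1640 medium containing 0.5% Albumax. Next, reporter-parasite-infected erythrocytes were added to 2% hematocrit and 0.1% parasitemia. After 48 h at 37 C under 5% CO2, luciferase detection reagent was added and luminescence read.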

The target of test [17] is D(1A) dopamine receptor (Homo sapiens) (UniProt P21728). The experiment in a line: HTS Assay for Allosteric Agonists of the Human D1 Dopamine Receptor: Primary Screen for Potentiators (AID 488982). Note: 0% is about no effect. A digest of the protocol:
as §1

In test [18] the target is ATP-dependent 6-phosphofructokinase (Trypanosoma brucei brucei) (UniProt O15648). In words: qHTS Validation Assay to Find Inhibitors of T. brucei phosphofructokinase (AID 485368). Particulars: outcome: dose series up to 57.5 µM. In short, it runs like this: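 Inhibition derived from concentration-response curves of luminescence, ranked by r2, response size and curve class; the underlying reaction used 1.25 nM PFK, 0.1 mM ATP and 0.5 mM F6P, 45 min, room temperature.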

The target in test [19] is Chromobox protein homolog 1 (Homo sapiens) (UniProt P83916). In words: qHTS Validation Assay for Inhibitors of HP1-beta Chromodomain Interactions with Methylated Histone Tails (AID 488953). Note: nearly all actives have a fitted effect of over 50% in size. Note: potency is the fitted concentration of half-maximal effect. A digest of the protocol:
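Disruption of preformed HP1-beta:H3K9me3 peptide complexes (both 50 nM, PBS pH 7.4 with 0.01% Tween-20) is measured by AlphaScreen after 30 min compound exposure at room temperature, using streptavidin donor and nickel chelate acceptor beads at 10 ug/mL final.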

Test [20] in a line: Quantitative high throughput screen for delayed death inhibitors of the malarial parasite plastid, 96 hour incubation (AID 488745). Note: nearly all actives have a fitted effect of over 70% in size. Note: potency is the fitted concentration of half-maximal effect. In short, it runs like this:
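Readout is firefly luciferase luminescence from an integrated reporter in P. falciparum; lower signal marks inhibited growth. Cultures at 2% hematocrit and 0.1% parasitemia were treated with compound across two generations (96 h, 37 C, 5% CO2).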

Chain of ATP-dependent 6-phosphofructokinase (Trypanosoma brucei brucei) (O15648 whole entry, looked up): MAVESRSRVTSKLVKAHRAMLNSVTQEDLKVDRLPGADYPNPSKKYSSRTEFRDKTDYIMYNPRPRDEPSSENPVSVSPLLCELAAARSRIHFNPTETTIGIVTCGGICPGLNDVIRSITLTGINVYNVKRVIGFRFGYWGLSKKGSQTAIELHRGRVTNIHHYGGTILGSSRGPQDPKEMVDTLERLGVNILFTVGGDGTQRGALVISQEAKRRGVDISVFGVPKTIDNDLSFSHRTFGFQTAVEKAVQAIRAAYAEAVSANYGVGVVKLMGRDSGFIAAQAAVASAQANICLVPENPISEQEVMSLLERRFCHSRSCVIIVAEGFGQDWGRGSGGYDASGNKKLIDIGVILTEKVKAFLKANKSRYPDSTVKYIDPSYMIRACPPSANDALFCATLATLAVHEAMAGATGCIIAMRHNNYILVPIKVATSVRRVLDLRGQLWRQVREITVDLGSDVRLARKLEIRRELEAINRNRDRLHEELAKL
Chain of D(1A) dopamine receptor (Homo sapiens) (P21728 whole entry, looked up): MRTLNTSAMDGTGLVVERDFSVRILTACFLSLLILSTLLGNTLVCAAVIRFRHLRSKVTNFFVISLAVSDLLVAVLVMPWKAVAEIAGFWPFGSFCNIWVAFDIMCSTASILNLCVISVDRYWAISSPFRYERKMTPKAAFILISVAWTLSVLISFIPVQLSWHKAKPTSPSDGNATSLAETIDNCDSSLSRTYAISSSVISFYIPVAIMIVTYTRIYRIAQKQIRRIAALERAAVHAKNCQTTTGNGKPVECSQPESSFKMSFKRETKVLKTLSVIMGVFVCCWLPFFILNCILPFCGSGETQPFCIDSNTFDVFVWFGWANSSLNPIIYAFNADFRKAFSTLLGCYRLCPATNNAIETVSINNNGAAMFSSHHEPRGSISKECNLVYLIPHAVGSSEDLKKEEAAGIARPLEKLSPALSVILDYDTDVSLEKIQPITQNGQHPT
Chain of Methanococcus maripaludis chaperonin (MmCpn) (Q6LX38 1-543): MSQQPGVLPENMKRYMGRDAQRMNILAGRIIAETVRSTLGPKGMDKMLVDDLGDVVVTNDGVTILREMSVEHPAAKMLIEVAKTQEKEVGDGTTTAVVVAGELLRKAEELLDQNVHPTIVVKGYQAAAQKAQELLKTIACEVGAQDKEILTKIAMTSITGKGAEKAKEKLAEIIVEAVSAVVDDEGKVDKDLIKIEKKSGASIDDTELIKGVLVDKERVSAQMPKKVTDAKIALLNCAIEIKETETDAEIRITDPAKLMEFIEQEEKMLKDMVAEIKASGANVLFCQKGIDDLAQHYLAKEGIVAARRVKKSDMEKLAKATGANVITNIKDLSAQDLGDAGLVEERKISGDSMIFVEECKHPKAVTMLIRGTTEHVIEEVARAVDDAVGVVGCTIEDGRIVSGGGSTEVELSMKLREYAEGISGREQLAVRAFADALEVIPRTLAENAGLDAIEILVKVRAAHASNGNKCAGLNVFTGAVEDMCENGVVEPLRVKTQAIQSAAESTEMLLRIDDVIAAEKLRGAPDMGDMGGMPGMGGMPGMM
Chain of Chromobox protein homolog 1 (Homo sapiens) (P83916 whole entry, looked up): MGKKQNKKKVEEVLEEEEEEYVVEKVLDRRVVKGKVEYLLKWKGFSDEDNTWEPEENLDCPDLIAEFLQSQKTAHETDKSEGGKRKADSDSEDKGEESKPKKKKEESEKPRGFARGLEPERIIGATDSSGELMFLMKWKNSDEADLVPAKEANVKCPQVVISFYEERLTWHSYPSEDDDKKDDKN
Chain of ATPase family AAA domain-containing protein 5 (Homo sapiens) (Q96QE3 whole entry, looked up, the tested form may be a part): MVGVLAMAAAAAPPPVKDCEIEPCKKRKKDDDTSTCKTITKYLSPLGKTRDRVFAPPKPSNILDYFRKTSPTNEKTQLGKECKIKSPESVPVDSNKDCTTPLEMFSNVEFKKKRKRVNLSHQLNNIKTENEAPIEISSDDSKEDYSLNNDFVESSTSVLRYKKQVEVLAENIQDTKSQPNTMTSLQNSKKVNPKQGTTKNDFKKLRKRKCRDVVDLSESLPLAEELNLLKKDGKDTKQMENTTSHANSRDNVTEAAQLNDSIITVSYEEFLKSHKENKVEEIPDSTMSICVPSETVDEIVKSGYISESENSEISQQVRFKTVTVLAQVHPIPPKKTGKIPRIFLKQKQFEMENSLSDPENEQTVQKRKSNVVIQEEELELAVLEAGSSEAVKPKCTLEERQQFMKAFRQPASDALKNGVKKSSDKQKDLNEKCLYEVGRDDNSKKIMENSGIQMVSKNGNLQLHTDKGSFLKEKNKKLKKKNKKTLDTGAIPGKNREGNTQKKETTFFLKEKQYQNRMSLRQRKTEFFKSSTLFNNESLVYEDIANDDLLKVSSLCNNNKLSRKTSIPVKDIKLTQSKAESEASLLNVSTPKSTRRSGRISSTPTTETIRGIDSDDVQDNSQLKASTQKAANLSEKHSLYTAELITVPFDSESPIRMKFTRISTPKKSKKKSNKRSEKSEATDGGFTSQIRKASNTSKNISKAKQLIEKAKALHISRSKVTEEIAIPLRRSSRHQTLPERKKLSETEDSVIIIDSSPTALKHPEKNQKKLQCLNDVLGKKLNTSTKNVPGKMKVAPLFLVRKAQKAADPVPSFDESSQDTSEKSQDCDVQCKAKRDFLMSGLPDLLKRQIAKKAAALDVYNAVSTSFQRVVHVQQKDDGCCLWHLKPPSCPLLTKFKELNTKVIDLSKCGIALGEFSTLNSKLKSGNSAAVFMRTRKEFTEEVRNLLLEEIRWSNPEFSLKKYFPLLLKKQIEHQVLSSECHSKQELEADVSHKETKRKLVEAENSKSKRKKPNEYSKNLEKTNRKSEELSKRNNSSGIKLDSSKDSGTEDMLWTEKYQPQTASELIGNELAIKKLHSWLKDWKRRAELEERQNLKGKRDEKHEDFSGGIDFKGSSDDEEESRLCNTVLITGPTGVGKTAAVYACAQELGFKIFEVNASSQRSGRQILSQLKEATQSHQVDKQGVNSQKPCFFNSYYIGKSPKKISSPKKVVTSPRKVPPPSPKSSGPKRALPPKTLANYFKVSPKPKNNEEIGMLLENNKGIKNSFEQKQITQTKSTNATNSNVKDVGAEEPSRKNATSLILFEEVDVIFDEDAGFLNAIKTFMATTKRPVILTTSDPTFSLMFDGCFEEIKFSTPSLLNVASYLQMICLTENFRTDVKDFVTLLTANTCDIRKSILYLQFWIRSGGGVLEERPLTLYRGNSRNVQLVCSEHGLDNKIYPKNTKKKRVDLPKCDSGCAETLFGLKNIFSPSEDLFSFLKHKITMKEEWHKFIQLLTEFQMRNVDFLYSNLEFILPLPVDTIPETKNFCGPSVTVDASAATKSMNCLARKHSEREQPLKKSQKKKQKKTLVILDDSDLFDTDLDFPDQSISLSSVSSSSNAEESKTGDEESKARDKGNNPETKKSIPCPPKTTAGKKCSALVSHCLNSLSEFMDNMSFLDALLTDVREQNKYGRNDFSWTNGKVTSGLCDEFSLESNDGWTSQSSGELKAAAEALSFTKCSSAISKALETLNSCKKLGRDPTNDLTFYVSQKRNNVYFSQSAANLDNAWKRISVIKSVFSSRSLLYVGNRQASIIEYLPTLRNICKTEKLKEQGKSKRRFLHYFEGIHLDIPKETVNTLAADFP
Chain of Transient receptor potential cation channel subfamily V member 1 (Homo sapiens) (Q8NER1 whole entry, looked up): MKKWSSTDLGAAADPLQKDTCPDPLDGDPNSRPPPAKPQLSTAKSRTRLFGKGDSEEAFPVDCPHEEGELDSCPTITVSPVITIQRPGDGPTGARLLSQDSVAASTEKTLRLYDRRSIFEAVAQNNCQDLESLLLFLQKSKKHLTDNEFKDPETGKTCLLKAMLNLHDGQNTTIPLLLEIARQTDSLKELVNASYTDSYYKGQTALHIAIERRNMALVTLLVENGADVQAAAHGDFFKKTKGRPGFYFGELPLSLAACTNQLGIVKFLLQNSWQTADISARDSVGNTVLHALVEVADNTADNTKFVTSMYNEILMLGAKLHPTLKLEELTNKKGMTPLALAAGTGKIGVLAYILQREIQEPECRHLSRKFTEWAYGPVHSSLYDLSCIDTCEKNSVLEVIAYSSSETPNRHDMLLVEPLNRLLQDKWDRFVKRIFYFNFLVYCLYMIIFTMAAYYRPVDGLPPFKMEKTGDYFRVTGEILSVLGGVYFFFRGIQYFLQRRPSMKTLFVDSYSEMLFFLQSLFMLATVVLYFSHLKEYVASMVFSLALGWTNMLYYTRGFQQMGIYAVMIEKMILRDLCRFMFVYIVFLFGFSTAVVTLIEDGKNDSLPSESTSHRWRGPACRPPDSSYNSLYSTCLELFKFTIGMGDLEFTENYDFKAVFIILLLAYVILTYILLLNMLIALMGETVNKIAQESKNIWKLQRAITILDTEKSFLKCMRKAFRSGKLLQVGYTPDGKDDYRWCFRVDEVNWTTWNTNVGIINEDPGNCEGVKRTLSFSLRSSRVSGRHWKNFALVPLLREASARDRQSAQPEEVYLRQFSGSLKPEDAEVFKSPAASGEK
Chain of Thioredoxin reductase 1, cytoplasmic (Rattus norvegicus) (O89049 whole entry, looked up): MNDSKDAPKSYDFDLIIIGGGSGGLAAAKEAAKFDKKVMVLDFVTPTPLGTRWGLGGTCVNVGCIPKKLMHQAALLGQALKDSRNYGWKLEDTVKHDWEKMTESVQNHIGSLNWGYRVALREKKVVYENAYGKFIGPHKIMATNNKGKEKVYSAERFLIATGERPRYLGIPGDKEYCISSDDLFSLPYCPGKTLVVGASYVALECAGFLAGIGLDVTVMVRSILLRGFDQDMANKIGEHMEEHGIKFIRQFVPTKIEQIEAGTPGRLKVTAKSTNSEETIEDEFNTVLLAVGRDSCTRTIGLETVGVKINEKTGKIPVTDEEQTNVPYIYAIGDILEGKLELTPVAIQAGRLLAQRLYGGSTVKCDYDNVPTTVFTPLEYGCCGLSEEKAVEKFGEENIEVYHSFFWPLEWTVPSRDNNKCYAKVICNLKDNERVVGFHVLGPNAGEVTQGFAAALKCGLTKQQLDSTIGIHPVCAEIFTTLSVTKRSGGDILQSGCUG

`O=c1[nH]cnc2c1ncn2[C@H]1CC[C@@H](CO)O1`: the compound was called inactive in [1].
With `COc1cc2ncnc(Nc3ccc(F)c(Cl)c3)c2cc1OCCCN1CCOCC1`, the result in test [1] was inactive.
On to `CCCCC1C(=O)N(c2ccccc2)N(c2ccccc2)C1=O`, for which the compound was called inactive in [2], in test [3], in test [6], in [8], in [9] and in test [10]. Also, the compound was called inactive in [13], in test [14] and in test [15]. The Potency entry in [4], in test [5], in [7], in test [11] and in [12] was “inactive” each time. Moreover, in [14], the viability change is -3.3%.
Consider `Clc1ccc(Cn2c(CN3CCCC3)nc3ccccc32)cc1`, for which the result in [2], in [3], in test [16], in test [6], in test [8] and in test [9] was inactive. Also, the call in [10], in [17], in test [1], in [13], in test [14] and in test [15] was inactive. Besides, the Potency result in test [4], in test [5], in test [7], in test [11] and in test [12] was “inactive” throughout. Moreover, in test [14], the viability change was determined as 1.98%.
Regarding `O=C(O)Cc1cccc2ccccc12`, the call in test [1] was inactive.
As to `COc1ccc(Cc2nccc3cc(OC)c(OC)cc23)cc1OC`, the result in test [3], in test [18], in test [8], in test [10], in test [17] and in test [1] was inactive. The result in test [13] and in test [15] was inactive. For the same compound, the Potency result in [4], in test [11] and in [12] was “inactive” throughout.
Take `COc1cccc(-c2cc(=O)c3ccccc3o2)c1N`: the compound was classed as inactive in test [2], in [3], in test [6], in test [8], in test [9] and in test [10]. The outcome in test [17], in test [14] and in test [15] was inactive. Besides, the Potency result in [4], in test [5], in test [7], in test [19] and in test [11] was “inactive” throughout. Also, the Potency in [12] was 2.91 µM (active). Moreover, in [14], the viability change is -8.39%.
`O=c1cc(-c2ccc(O)cc2)oc2cc(O)cc(O)c12`: the call in [3], in [6], in [8], in [9], in [10] and in test [17] was inactive. Moreover, the compound was called inactive in test [14] and in [15]. The Potency entry in test [4], in test [5], in test [7], in test [19] and in [11] was “inactive” each time. Also, the viability change in [14] is -8.56%.
As to `C[N+](C)(C)CC(=O)O`, the compound was classed as inactive in test [2], in test [3], in test [8], in test [10], in test [17] and in test [13]. In addition, the call in test [14] and in [15] was inactive. The Potency entry in test [4], in test [5] and in test [11] was “inactive” throughout. The viability change in test [14] worked out at 8.76%.
As for `CC/C(=C(\c1ccccc1)c1ccc(OCCN(C)C)cc1)c1ccccc1`, the compound was classed as inactive in test [18], in test [6], in test [8], in test [9], in test [1] and in test [13]. The compound was called inactive in test [14] and in test [15]. The Potency was 13.1 µM (active) in [20], 17.8 µM (active) in test [7] and 35.5 µM (active) in [19]. Besides, the Potency result in test [4], in [5], in test [11] and in [12] was “inactive” each time. Besides, the viability change in test [14] turned out to be 7.91%.
As to `O=c1c(-c2ccc(O)cc2)coc2cc(O)ccc12`, the result in [3], in test [6], in test [8], in test [9], in [10] and in test [17] was inactive. The compound was classed as inactive in [14] and in [15]. Further, the Potency entry in [4], in test [7], in test [19] and in [11] was “inactive” each time. In addition, the Potency is 8.44 µM (active) in test [5] and 20.6 µM (active) in test [12]. The viability change in test [14] was 1.29%.
With `CC(C)OC(=O)C(C)(C)Oc1ccc(C(=O)c2ccc(Cl)cc2)cc1`, the compound was called inactive in test [3], in test [6], in [8], in [9], in [10] and in test [17]. Further, the call in [14] and in [15] was inactive. Further, the Potency entry in test [4], in test [5], in test [7], in test [19], in test [11] and in test [12] was “inactive” in each case. In addition, the viability change in [14] was 3.23%.
Consider `C[C@@H](O)[C@H]1C(=O)N2C(C(=O)O)=C(S[C@@H]3CN[C@H](C(=O)N(C)C)C3)[C@H](C)[C@H]12`, for which, in test [1], the call was inactive.
With `COC(=O)[C@@H]1[C@H]2C[C@H]3c4[nH]c5ccccc5c4CCN3C[C@@H]2CC[C@@H]1O`, the compound was called inactive in test [3], in test [18], in test [16], in [8], in test [9] and in test [10]. Further, the result in test [17], in test [13], in test [14] and in [15] was inactive. In addition, the Potency entry in test [20], in [4], in [5], in test [7], in [19] and in [12] was “inactive” in each case. Further, the Potency in test [11] was 17.8 µM (active). In addition, the viability change in [14] was found to be 2.98%.
On to `O=C1Nc2ccc(Cl)cc2C(C#CC2CC2)(C(F)(F)F)O1` (stereo not given), for which, in test [1], the result was inactive.
